{"source": "the supplement of paper PMC7156485", "data": [{"test_system": "HCC1569", "test": "cell number relative to DMSO (% of DMSO); higher = more cells (less growth inhibition / toxicity)", "details": "concentration: 10 µM; 24 h", "summary_of_the_method": "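For HCC1569 and TDF cells, compounds at 10 µM were applied for 24 h at 37 °C in triplicate in 384-well plates. Cells were fixed in 3.7% formaldehyde, stained for H1.0 and with DAPI, and imaged at ×10 over six fields per well. The endpoint, H1.0 nuclear intensity or cell number, is shown as percent of the plate control using the median of replicates. Positional effects were smoothed for HCC1569 only.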", "values": [{"smiles": "C#CC1(O)CCC2C3CCC4=CC(=O)CCC4C3CCC21CC", "note": "(configuration not stated) [Levonorgestrel]", "cell number": 100}, {"smiles": "CC(=O)OC1C(C)OC(Oc2c(-c3ccc(O)cc3)oc3cc(O)cc(O)c3c2=O)C(O)C1OC(C)=O", "note": "(configuration not stated) [RSK Inhibitor, SL0101]", "cell number": 97.7}, {"smiles": "COc1cc2c(cc1OC)-c1cc(=Nc3c(C)cc(C)cc3C)n(C)c(=O)n1CC2.Cl", "note": "[Trequinsin hydrochloride]", "cell number": 96.4}, {"smiles": "Nc1nc(Nc2ccc(S(N)(=O)=O)cc2)nn1C(=S)Nc1c(F)cccc1F", "note": "[Cdk1/2 Inhibitor III]", "cell number": 51.9}, {"smiles": "O=C1CC(c2ccc(O)c(O)c2)Oc2c1ccc(OC1OC(CO)C(O)C(O)C1O)c2O", "note": "(configuration not stated) [Flavanomarein]", "cell number": 102}, {"smiles": "Cl.O=C(O)C1=CCCNC1", "note": "[Guvacine hydrochloride]", "cell number": 97.8}, {"smiles": "Cc1cc(NC(=O)CS(=O)(=O)c2cn(Cc3cc(Br)ccc3F)c3ccccc23)no1", "cell number": 82.5}, {"smiles": "CC(C)Cc1ccc(C(C)C(=O)NO)cc1", "note": "(configuration not stated) [Ibuproxam]", "cell number": 103}, {"smiles": "CC(=O)OC1(C(C)=O)CCC2C3CC(C)C4=CC(=O)CCC4(C)C3CCC21C", "note": "(configuration not stated) [Medroxyprogesterone 17-Acetate]", "cell number": 105}, {"smiles": "Cc1ccc(NC(=O)c2ccc(CN3CCN(C)CC3)cc2)cc1Nc1nccc(-c2cccnc2)n1", "note": "[Imatinib]", "cell number": 101}, {"smiles": "CCCc1cc(C(N)=S)ccn1", "note": "[Prothionamide]", "cell number": 106}, {"smiles": "CCCCCCCCc1ccc(CCC(N)(CO)CO)cc1.Cl", "cell number": 13.6}]}]}
